# Several values for one entry are separate records, joined by “and”; a condition that tells them apart may be missing. Equal values may be shown once. Results filed as inconclusive are left out. A structure can be active in one record and inactive in another. Activity calls are given as the source filed them. Rule for the calls, unless noted: active = hit-call score of the fitted dose curve at least 0.9, where 1 is the maximum; inactive = score below 0.9.
# Assays:
# [1] = CCTE_Shafer_MEA_dev_burst_rate: CCTE's Neural Network Formation Assay for Burst Rate, Shafer Lab (AID 2284042);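 for AC50: potency for loss of burst rate below DMSO control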
# Procedure, shortened: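 Cells plated, treated day 0; recorded DIV 5, 7, 9, 12; fed and re-treated DIV 5, 9. Endpoint: bursts per recording time, active-electrode well mean, trapezoidal AUC, fitted in decreasing direction against DMSO baseline.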
# [2] = CCTE_Shafer_MEA_dev_bursting_electrodes_number: CCTE's Neural Network Formation Assay for Number of Bursting Electrodes, Shafer Lab (AID 2284043; active = hit-call score of the fitted dose curve at least 0.9, where 1 is the maximum;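 for AC50: potency is for loss of bursting electrodes relative to DMSO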)
# Procedure, shortened: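 Primary rat cortical neurons were cultured on PEI-coated 48-well MEA plates (16 electrodes/well) and exposed from plating through day 12, with compound renewed at feeds on DIV 5 and 9. Electrodes bursting ≥1 per 2 min were counted on DIV 5, 7, 9, 12; trapezoidal AUC taken.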
# [3] = CCTE_Shafer_MEA_dev_per_burst_interspike_interval: CCTE's Neural Network Formation Assay for Burst Interspike Interval, Shafer Lab (AID 2284044);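 for AC50: potency for a decrease of within-burst interspike interval below DMSO level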
# Procedure, shortened: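 Readout is the average time between spikes inside single-electrode bursts, taken as a well mean across bursting electrodes. Cortical neurons from rat developed networks on MEA plates under continuous 12-day exposure; recordings on days 5, 7, 9 and 12 were integrated by trapezoidal AUC.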
# [4] = CCTE_Shafer_MEA_dev_burst_duration_mean: CCTE's Neural Network Formation Assay for Mean Burst Duration, Shafer Lab (AID 2284045);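 for AC50: curve fitted for loss meaning shorter burst duration than DMSO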
# Procedure, shortened: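 Primary rat cortical neurons on PEI-coated 16-electrode MEA wells, exposed from plating through day 12 with compound renewed at DIV 5 and 9; spontaneous activity recorded days 5, 7, 9, 12. Well-mean burst duration collapsed as trapezoidal AUC, fitted for loss versus DMSO.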
# [5] = CCTE_Shafer_MEA_dev_interburst_interval_mean: CCTE's Neural Network Formation Assay for Mean Interburst Interval, Shafer Lab (AID 2284046);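 note: well-mean interburst interval of bursting electrodes as AUC over four recording days; curve fitted for decrease in interburst interval relative to DMSO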
# Procedure, shortened: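 Developing rat cortical networks on 48-well MEAs receive compound from the day of plating. Burst intervals from each active electrode are averaged per well, and AUC over the recording days is fitted in the negative direction against DMSO.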
# [6] = CCTE_Shafer_MEA_dev_inter_network_spike_interval_mean: CCTE's Neural Network Formation Assay for Mean Inter-network Spike Interval, Shafer Lab (AID 2284047);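 for AC50: potency for a decrease in mean inter-network spike interval below DMSO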
# Procedure, shortened: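 Rat cortical cultures, 1.5 x 10^5 cells/well on 48-well MEA plates; continuous exposure days 0–12, medium and compound refreshed DIV 5, 9. Mean time between consecutive network-spike peaks; AUC across DIV 5/7/9/12; DMSO baseline, negative fitting direction.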
# [7] = CCTE_Shafer_MEA_dev_network_spike_number: CCTE's Neural Network Formation Assay for Number of Network Spikes, Shafer Lab (AID 2284048);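 for AC50: fit as a loss of signal meaning fewer network spikes than DMSO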
# Procedure, shortened: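 Primary rat cortical neurons were seeded at 1.5 x 10^5 cells/well on PEI-coated 16-electrode MEA wells with laminin, exposed from plating day 0, compound renewed at DIV 5 and 9. Network spikes were recorded on days 5, 7, 9, 12 and summarized as trapezoidal AUC versus DMSO.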
# [8] = CCTE_Shafer_MEA_dev_network_spike_peak: CCTE's Neural Network Formation Assay for Mean Number of Electrodes in Network Spike, Shafer Lab (AID 2284049);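 for AC50: fitted for loss of signal meaning fewer electrodes in network spikes than DMSO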
# Procedure, shortened: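 Continuous 12-day exposure of rat cortical cultures, starting at plating, on MEA plates. Endpoint: electrodes participating in network-spike peaks, AUC across DIV 5–12, DMSO as negative control.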
# [9] = CCTE_Shafer_MEA_dev_per_network_spike_spike_number_mean: CCTE's Neural Network Formation Assay for Mean Number of Spikes in a Network Spike, Shafer Lab (AID 2284053);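 for AC50: fitted as decrease in spikes per network spike relative to DMSO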
# Procedure, shortened: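 Continuous twelve-day exposure of developing rat cortical networks grown over 16 microelectrodes per well; spontaneous firing is captured at four time points, and the per-network-spike spike number is integrated over development by trapezoidal AUC.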
# [10] = UKN5_HCS_SBAD2_cell_viability: Viability Assessment in the University of Konstanz (UKN) Leist Lab Neurite Outgrowth Assay in human iPSC-derived immature Dorsal Root Ganglia Neurons (UKN5) (AID 2284056)
# Procedure, shortened: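 iPSC-derived immature peripheral neurons (SBAD2) seeded on Matrigel with CHIR99021, SU5402 and DAPT, dosed 1 h later for 24 h. Viability from Hoechst H-33342 and calcein-AM live staining, high-content imaging; bidirectional fit versus DMSO.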
# [11] = CCTE_Shafer_MEA_dev_LDH: CCTE's Lactate Dehydrogenase Assay for Cytotoxicity in the Neural Network Formation Assay, Shafer Lab (AID 2284068; active = hit-call score of the fitted dose curve at least 0.9, where 1 is the maximum;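 note: exposure for twelve days from plating with re-dosing on DIV 5 and 9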)
# Procedure, shortened: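 Cytotoxicity companion to network-formation recordings: rat cortical neurons received compound over 12 days of development, re-dosed at DIV 5 and 9 feeds. Viability was inferred from LDH enzyme activity relative to DMSO.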
# [12] = CCTE_Shafer_MEA_acute_AB: CCTE's Alamar Blue Assay for Cytotoxicity in the Neural Acute Assay, Shafer Lab (AID 2284069; active = hit-call score of the fitted dose curve at least 0.9, where 1 is the maximum;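 note: active compounds lower the viability signal compared with DMSO wells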)
# Procedure, shortened: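 Metabolic activity in chemically exposed rat cortical neurons (MEA cultures, day 13/15 post-plating) measured via CellTiter Blue resazurin reduction, 544/590 nm fluorescence; fitted relative to DMSO, with signal loss indicating reduced viability.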
# [13] = UKN5_HCS_SBAD2_neurite_outgrowth: University of Konstanz (UKN) Leist Lab Neurite Outgrowth Assay in human iPSC-derived immature Dorsal Root Ganglia Neurons (UKN5) (AID 2284070); conditions: actives raise or lower the signal
# Procedure, shortened: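 Human iPSC-derived immature DRG neurons (SBAD2) on Matrigel with CHIR99021 (1.5 uM), SU5402 (5 uM), DAPT (5 uM); compounds added 1 h post-seeding for 24 h. Calcein-AM neurite area imaged; bidirectional fit vs DMSO.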
# [14] = CCTE_Shafer_MEA_dev_AB: CCTE's Alamar Blue Assay for Cytotoxicity in the Neural Network Formation Assay, Shafer Lab (AID 2284083; active = hit-call score of the fitted dose curve at least 0.9, where 1 is the maximum;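 note: twelve days of exposure from plating with re-dosing on DIV 5 and 9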)
# Procedure, shortened: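 Fluorescent resazurin reduction serves as the viability read-out, with DMSO as negative control and baseline. Cells were primary rat cortical neurons grown on MEA plates and dosed from day 0 to day 12, treatment renewed on DIV 5 and 9.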
# [15] = CCTE_Shafer_MEA_acute_LDH: CCTE's Lactate Dehydrogenase Assay for Cytotoxicity in the Neural Acute Assay, Shafer Lab (AID 2284086; active = hit-call score of the fitted dose curve at least 0.9, where 1 is the maximum;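 note: active means LDH release rises above DMSO vehicle level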)
# Procedure, shortened: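 Primary rat cortical neurons on 48-well MEA plates, treated on day 13 or 15 post-plating. After the 40-min recording with compound, medium LDH release was read by absorbance at 490 nm. Gain of signal was fitted against DMSO negative control.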
# [16] = CCTE_Shafer_MEA_dev_correlation_coefficient_mean: CCTE's Neural Network Formation Assay for Mean Correlation Coefficient, Shafer Lab (AID 2284093);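 for AC50: well mean pairwise spike train correlation integrated as AUC over recording days 5 to 12; potency fitted for loss of correlation relative to DMSO vehicle wells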
# Procedure, shortened: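 Read-out: well-mean correlation coefficient of spike trains between electrode pairs, collapsed over four recording days as trapezoidal area-under-the-curve. Developing rat cortical neuron networks grown on MEAs received test chemical continuously from plating.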
# [17] = UKN2_HCS_IMR90_neural_migration: University of Konstanz (UKN) Leist Lab Neural Crest Cell Migration Assay in human induced IMR90 Pluripotent Stem Cells (UKN2) (AID 2284204); conditions: actives raise or lower the signal
# Procedure, shortened: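 iPSC-derived IMR90 neural crest cells on PLO/laminin/fibronectin were seeded around silicone stoppers; after stopper removal, migration in N2-S medium with EGF and FGF ran 24 h before 24 h chemical exposure. Calcein-AM/Hoechst high-content imaging; bidirectional fit versus DMSO.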
# [18] = target: Estrogen receptor (Homo sapiens) (UniProt P03372); experiment: CCTE_Deisenroth_AIME_384WELL_LUC_Shift: CCTE's 384-well Estrogen Receptor Transactivation Assay with AIME metabolic competence data shift (ERTA luciferase; difference in metabolism positive and negative), Deisenroth Lab (AID 2284041);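 note: shift is response with S9 minus without S9 so positive means metabolism raised ER signal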
# Chain of Estrogen receptor (Homo sapiens) (P03372 whole entry, looked up): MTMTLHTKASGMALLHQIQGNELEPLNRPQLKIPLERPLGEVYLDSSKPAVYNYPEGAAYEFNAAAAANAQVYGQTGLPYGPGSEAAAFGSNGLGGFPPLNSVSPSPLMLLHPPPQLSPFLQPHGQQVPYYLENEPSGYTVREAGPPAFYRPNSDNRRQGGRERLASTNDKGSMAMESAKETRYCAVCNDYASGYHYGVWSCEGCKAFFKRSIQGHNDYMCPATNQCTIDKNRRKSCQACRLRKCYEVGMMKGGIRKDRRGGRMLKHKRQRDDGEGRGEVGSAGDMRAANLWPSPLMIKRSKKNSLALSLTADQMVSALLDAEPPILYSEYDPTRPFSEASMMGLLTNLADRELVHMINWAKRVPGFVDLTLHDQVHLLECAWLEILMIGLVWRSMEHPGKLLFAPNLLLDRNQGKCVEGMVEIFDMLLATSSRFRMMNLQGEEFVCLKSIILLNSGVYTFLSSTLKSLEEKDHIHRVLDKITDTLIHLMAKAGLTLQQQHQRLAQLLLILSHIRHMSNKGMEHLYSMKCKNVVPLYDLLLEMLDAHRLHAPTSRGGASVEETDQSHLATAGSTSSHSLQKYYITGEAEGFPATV
# Procedure, shortened: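 Here, parent compounds undergo 2 h phase I metabolism by PB/BNF-induced rat S9 before 24 h transactivation in VM7Luc4E2 cells; the curve models S9-positive minus S9-negative response over a 10-point series.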
# DIO2 (gene 1734) = experiment: CCTE_GLTED_hDIO2: CCTE's human Deiodinase 2 (DIO2) Inhibition Assay, Great Lakes Toxicology and Ecology Division (GLTED) Lab (AID 2284050; active = hit-call score of the fitted dose curve at least 0.9, where 1 is the maximum)
# Procedure, shortened: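 Cell-free human DIO2 enzyme was incubated with test chemical for 3 h; iodide liberated from substrate was then quantified by the Sandell-Kolthoff reaction (absorbance), run in triplicate. Loss of signal versus DMSO baseline indicated inhibition.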
# DIO3 (gene 1735) = experiment: CCTE_GLTED_hDIO3: CCTE's human Deiodinase 3 (DIO3) Inhibition Assay, Great Lakes Toxicology and Ecology Division (GLTED) Lab (AID 2284055; active = hit-call score of the fitted dose curve at least 0.9, where 1 is the maximum;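 note: potency is for inhibition seen as loss of released iodide signal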)
# Procedure, shortened: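 Cell-free assay with human DIO3 enzyme produced by adenovirus expression; enzyme incubated with test chemical for 3 hours. Liberated iodide then measured by Sandell-Kolthoff absorbance; loss of signal versus DMSO baseline indicates inhibition, run in triplicate.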
smiles,measurement,setting,value
CCC[CH2][Sn]([Cl])([CH2]CCC)[CH2]CCC,AC50,[1],43 nM (active)
same,AC50,[2],40.6 nM (active)
same,AC50,[3],39.2 nM (active)
same,AC50,[4],30.2 nM (active)
same,AC50,[5],76.2 nM (active)
same,AC50,[6],76.9 nM (active)
same,AC50,[7],56.5 nM (active)
same,AC50,[8],75.4 nM (active)
same,AC50,[9],63.2 nM (active)
same,AC50,[10],306 nM (active)
same,AC50,[11],84.3 nM (active)
same,AC50,[12],1.92 µM (active) and 3.06 µM (active)
same,AC50,[13],109 nM (active)
same,AC50,[14],81.4 nM (active)
same,AC50,[15],29.7 µM (active) and 15 µM (active)
same,AC50,[16],77.2 nM (active)
same,AC50,[17],195 nM (active)
C[N+](C)(C)CC1CO1 (centres undefined),outcome,[18],inactive
same,outcome,[12],inactive
same,outcome,[15],inactive
CN(C)[C@@H]1C(=O)C(C(N)=O)=C(O)[C@@]2(O)C(=O)C3=C(O)c4c(O)cccc4[C@@](C)(O)[C@H]3C[C@@H]12,outcome,[1],inactive
same,outcome,[2],inactive
same,outcome,[3],inactive
same,outcome,[4],inactive
same,outcome,[5],inactive
same,outcome,[6],inactive
same,outcome,[7],inactive
same,outcome,[8],inactive
same,outcome,DIO2 (gene 1734),inactive
same,outcome,[9],inactive
same,AC50,DIO3 (gene 1735),79800 nM (active)
same,outcome,[11],inactive
same,outcome,[14],inactive
same,outcome,[16],inactive
CCCCCCCCn1sccc1=O,AC50,[18],14000 nM (active)
same,AC50,DIO2 (gene 1734),8470 nM (active)
same,AC50,DIO3 (gene 1735),17500 nM (active)
same,outcome,[12],inactive
same,outcome,[15],inactive
CNC(=O)Oc1cccc2c1OC(C)(C)C2,AC50,[18],45400 nM (active)
same,outcome,[1],inactive
same,AC50,[2],15 µM (active) and 76.8 µM (active)
same,outcome,[3],inactive
same,outcome,[4],inactive
same,outcome,[5],inactive
same,outcome,[6],inactive
same,outcome,[7],inactive
same,AC50,[8],10 µM (active) and 49.6 µM (active)
same,AC50,[9],49600 nM (active)
same,outcome,[9],inactive
same,AC50,[11],49600 nM (active)
same,outcome,[11],inactive
same,AC50,[14],49600 nM (active)
same,outcome,[14],inactive
same,outcome,[16],inactive
same,outcome,[17],inactive
N#CC(Br)Br,outcome,[12],inactive
same,outcome,[15],inactive
O=P(OCCCl)(OCCCl)OCCCl,outcome,[1],inactive
same,outcome,[2],inactive
same,outcome,[3],inactive
same,outcome,[4],inactive
same,outcome,[5],inactive
same,outcome,[6],inactive
same,outcome,[7],inactive
same,outcome,[8],inactive
same,outcome,[9],inactive
same,outcome,[12],inactive
same,outcome,[14],inactive
same,outcome,[15],inactive
same,outcome,[16],inactive
CC(C)(O)c1cnn2c(-c3ccc(F)c(-c4c(F)cccc4C#N)c3)cnc2n1,outcome,[1],inactive
same,AC50,[2],1980 nM (active)
same,outcome,[3],inactive
same,outcome,[4],inactive
same,outcome,[5],inactive
same,outcome,[6],inactive
same,outcome,[7],inactive
same,AC50,[8],1980 nM (active)
same,outcome,[9],inactive
same,outcome,[12],inactive
same,outcome,[14],inactive
same,outcome,[15],inactive
same,outcome,[16],inactive

# — PubChem BioAssay (EPA / NIEHS)
